Unmarked numbers belong to inactive results. Records with an inconclusive call do not appear. Some of the results follow. A call without a number means that no potency is given here. Active and inactive are the calls of the source. Calls come from the whole dose curve; as a rule, active = well fitted curve in the direction sought with a large enough effect; inconclusive = small, poorly fitted or top-dose-only effect, or another doubt; inactive = no such curve, though single readings can be large; an effect the other way counts as inactive or inconclusive.
Columns and labels:
[1] = biological target: Rap guanine nucleotide exchange factor 3 (Homo sapiens) (UniProt O95398); assay: Confirmatory qHTS for agonist of cAMP-regulated guanine nucleotide exchange factor 3 (EPAC1) (AID 1645881);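 note: EPAC1 catalysed release of BODIPY-GDP from Rap1B seen as fluorescence loss; nearly all actives have a fitted effect of over 75% in size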
Sequence of Rap guanine nucleotide exchange factor 3 (Homo sapiens) (O95398 whole entry, looked up): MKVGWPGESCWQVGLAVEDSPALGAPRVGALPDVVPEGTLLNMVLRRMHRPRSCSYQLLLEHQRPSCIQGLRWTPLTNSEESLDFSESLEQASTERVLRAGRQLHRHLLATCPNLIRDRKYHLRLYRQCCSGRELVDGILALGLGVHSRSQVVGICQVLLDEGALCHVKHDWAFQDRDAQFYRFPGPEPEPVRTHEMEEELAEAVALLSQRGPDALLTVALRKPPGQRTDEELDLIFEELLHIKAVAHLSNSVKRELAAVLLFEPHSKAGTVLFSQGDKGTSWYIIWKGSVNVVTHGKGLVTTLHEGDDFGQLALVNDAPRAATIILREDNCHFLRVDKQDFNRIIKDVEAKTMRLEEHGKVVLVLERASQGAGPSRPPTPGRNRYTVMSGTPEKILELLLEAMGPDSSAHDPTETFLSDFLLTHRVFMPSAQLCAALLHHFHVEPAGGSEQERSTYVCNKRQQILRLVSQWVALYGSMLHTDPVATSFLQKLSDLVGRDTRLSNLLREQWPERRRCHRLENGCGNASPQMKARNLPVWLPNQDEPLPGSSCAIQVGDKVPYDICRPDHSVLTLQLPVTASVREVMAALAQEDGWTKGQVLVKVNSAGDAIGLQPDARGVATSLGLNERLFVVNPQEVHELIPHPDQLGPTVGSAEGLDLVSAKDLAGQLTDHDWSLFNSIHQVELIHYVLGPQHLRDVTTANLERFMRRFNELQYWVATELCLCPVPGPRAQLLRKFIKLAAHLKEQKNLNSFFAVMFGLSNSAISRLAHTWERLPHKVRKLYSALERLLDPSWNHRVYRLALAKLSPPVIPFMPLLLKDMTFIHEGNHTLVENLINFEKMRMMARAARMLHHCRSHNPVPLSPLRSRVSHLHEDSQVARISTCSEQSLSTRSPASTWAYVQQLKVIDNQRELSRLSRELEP

[2] = biological target: Rap guanine nucleotide exchange factor 4 (Homo sapiens) (UniProt Q8WZA2); assay: Confirmatory qHTS for agonist of cAMP-regulated guanine nucleotide exchange factor 4 (EPAC2) (AID 1645884);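 note: nucleotide exchange releases bodipy-GDP from Rap1 and this lowers its fluorescence; nearly all actives have a fitted effect of over 65% in size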; note: potency is the fitted concentration of half-maximal effect
Sequence of Rap guanine nucleotide exchange factor 4 (Homo sapiens) (Q8WZA2 whole entry, looked up): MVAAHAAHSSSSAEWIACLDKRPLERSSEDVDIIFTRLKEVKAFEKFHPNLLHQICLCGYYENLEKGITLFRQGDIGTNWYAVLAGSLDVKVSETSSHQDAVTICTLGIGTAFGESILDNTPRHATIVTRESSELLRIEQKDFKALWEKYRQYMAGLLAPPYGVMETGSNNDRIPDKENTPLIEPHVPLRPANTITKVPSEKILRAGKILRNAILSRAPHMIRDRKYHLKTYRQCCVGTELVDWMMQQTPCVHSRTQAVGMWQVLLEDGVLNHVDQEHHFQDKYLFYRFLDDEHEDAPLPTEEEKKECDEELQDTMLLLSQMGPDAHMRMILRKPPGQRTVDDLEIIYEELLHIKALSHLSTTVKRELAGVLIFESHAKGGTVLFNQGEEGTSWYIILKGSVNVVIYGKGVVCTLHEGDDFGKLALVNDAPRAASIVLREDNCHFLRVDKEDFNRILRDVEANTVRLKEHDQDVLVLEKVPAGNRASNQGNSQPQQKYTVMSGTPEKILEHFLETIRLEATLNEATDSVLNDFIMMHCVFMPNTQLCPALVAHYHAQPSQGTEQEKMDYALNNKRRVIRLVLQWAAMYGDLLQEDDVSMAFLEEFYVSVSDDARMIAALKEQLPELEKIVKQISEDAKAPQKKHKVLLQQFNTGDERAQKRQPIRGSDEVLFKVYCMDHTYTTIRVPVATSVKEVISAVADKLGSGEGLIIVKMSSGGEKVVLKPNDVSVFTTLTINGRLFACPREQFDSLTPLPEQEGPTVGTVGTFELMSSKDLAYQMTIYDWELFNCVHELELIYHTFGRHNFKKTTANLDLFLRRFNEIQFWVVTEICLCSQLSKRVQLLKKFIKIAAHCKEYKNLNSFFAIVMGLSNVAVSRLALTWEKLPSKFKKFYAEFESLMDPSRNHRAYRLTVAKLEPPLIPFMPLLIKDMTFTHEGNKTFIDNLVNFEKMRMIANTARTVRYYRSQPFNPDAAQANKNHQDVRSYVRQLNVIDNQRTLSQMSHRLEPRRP

[3] = biological target: Rap guanine nucleotide exchange factor 3 (Homo sapiens) (UniProt O95398); assay: Counterscreen qHTS for agonist of cAMP-regulated guanine nucleotide exchange factor 3 (EPAC1) (AID 1645889); note: nearly all actives have a fitted effect of over 40% in size
In short: (§1)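 Rap1B-BODIPY-GDP 250 nM + GDP 50 uM; cpds 7-pt, final 9.74 nM–152 uM (activator mode) or from 7.32 nM upwards (inhibitor mode); RT; FI 480/540 nm at 5 and 30 min, then ± cAMP, reread.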

[4] = qHTS for Inhibitors of the vitamin D receptor (VDR): Hit Validation using a Texas Red Assay (AID 602201); note: potency is the fitted concentration of half-maximal effect
In short: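 After a 2-hour room-temperature incubation, polarization of Texas-Red emission was read (Ex 595 nm/Em 615 nm). Final mix contained 7 nM Texas Red, 1.5 uM VDR-LBD and LG19078.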

[5] = biological target: Rap guanine nucleotide exchange factor 3 (Homo sapiens) (UniProt O95398); assay: Counterscreen qHTS for antagonist of cAMP-regulated guanine nucleotide exchange factor 3 (EPAC1) (AID 1645888);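 note: fluorescence loss as bound BODIPY-GDP is released from Rap1B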
In short: as §1

[6] = biological target: Cytochrome P450 3A4 (Homo sapiens) (UniProt P08684); assay: qHTS Assay for Inhibitors and Substrates of Cytochrome P450 3A4 (AID 884); note: potency is the fitted concentration of half-maximal effect; nearly all actives have a fitted effect of over 50% in size
Sequence of Cytochrome P450 3A4 (Homo sapiens) (P08684 whole entry, looked up): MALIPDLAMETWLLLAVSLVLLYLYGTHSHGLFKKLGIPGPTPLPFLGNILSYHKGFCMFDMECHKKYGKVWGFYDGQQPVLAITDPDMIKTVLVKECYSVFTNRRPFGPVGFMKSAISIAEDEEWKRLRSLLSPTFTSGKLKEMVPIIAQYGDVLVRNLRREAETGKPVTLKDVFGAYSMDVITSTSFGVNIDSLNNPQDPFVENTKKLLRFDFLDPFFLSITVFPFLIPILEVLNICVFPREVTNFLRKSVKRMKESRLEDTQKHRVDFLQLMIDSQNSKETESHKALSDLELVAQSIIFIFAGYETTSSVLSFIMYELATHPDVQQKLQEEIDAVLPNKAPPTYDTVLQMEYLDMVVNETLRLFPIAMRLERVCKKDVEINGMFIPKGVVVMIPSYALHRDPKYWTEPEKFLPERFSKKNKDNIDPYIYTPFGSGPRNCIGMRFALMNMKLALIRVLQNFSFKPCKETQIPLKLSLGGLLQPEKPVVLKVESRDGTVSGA
In short: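 20 nM human CYP3A4 with 25 uM Luciferin-PPXE (at KM) in 200 mM KPO4, preincubated 10 min with compound; NADPH regeneration started a 60 min RT reaction. Luciferin detected by luminescence, normalized to 57 uM ketoconazole as full inhibition.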

[7] = biological target: Cytochrome P450 3A4 (Homo sapiens) (UniProt P08684); assay: qHTS Assay for Activators of Cytochrome P450 3A4 (AID 885); note: nearly all actives have a fitted effect of over 65% in size
In short: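 Quantitative HTS format: compounds preincubated with 20nM human CYP3A4 and Luciferin-PPXE substrate at KM, reaction started by NADPH regeneration, stopped after 60 min, luciferase luminescence read 20 min later.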

[8] = Confirmation and Secondary Assay for Modulators of Hemoglobin Beta Chain Splicing at IVS2 654 locus (AID 910);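 note: HeLa cells stably carrying EGFP split by mutant beta-globin IVS2-654 intron; per-well total GFP intensity by laser scanning cytometry after 2-day treatment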
In short: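 Readout: per-well total peak green fluorescence (488 nm ex, 500–520 nm em) from objects 5–250 µm, reflecting correct splicing of an EGFP-654 reporter. Compounds were applied for 2 days at 37 °C to overnight-plated HeLa EGFP-654 cells; controls were DMSO and 500 nM IVS2-654 PNA.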

[9] = Confirmation and Secondary Assay for Modulators of Hemoglobin Beta Chain Splicing at IVS2 705 locus (AID 930);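 note: HeLa cells stably expressing the EGFP-705 splicing reporter; series mostly up to about 46 µM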
In short: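 HeLa cells stably carrying EGFP interrupted by mutant beta-globin IVS2-705 intron (CMV-driven) were seeded at 500 cells/well, treated next day with compound for 2 days at 37C; corrected splicing restores EGFP, read as total peak GFP intensity per well.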

[10] = biological target: DNA dC->dU-editing enzyme APOBEC-3G (Homo sapiens) (UniProt Q9HC16); assay: qHTS for inhibitors of Vif-A3G interactions: Validation (AID 588379)
Sequence of DNA dC->dU-editing enzyme APOBEC-3G (Homo sapiens) (Q9HC16 whole entry, looked up): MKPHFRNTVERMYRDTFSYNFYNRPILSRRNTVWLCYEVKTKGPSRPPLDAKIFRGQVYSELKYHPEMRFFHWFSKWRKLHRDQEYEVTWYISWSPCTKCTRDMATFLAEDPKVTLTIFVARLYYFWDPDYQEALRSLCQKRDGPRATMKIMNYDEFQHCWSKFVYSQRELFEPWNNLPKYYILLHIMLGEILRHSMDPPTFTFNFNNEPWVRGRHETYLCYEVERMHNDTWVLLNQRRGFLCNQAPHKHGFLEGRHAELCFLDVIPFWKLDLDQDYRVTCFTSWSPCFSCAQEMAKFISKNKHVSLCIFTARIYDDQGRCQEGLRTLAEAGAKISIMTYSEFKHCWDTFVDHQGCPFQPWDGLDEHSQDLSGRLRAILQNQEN
In short: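 HeLa cells stably expressing Vif and A3G-eYFP, 700 cells/well, incubated overnight at 37 deg C, then exposed to compound overnight at 37 deg C. Inhibition of Vif-mediated degradation read as increased yellow fluorescence (Ex 488/Em 500-530) by laser-scanning cytometry.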

[11] = biological target: Tumor susceptibility gene 101 protein (Homo sapiens) (UniProt Q99816); assay: qHTS Assay for Iinhibitors of HIV-1 Budding by Blocking the Interaction of PTAP/TSG101: Hit Validation (AID 651600); note: potency is the fitted concentration of half-maximal effect; nearly all actives have a fitted effect of over 70% in size
Sequence of Tumor susceptibility gene 101 protein (Homo sapiens) (Q99816 whole entry, looked up, the tested form may be a part): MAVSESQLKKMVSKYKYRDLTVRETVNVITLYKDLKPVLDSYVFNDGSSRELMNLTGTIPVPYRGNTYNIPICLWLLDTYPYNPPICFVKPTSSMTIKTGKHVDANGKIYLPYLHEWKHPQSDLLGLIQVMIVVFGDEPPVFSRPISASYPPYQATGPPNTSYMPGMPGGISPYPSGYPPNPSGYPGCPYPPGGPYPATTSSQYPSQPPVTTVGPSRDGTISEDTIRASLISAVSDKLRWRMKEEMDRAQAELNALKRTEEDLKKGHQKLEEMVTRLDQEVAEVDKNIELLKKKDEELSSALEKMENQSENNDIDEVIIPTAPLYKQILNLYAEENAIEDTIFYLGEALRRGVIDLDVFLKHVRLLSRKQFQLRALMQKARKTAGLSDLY
In short: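 Displacement of a FITC-labeled PTAP-motif peptide (50 nM) from the Tsg101 binding domain (10 uM) was monitored by fluorescence polarization after a 20 min room-temperature incubation.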

[12] = biological target: Flap endonuclease 1 (Homo sapiens) (UniProt P39748); assay: qHTS Assay for the Inhibitors of FEN1: Confirmatory Assay for Cherry-picked Compounds (AID 720498); details: FEN1 flap cleavage, TAMRA/BHQ2 fluorogenic DNA substrate; note: potency is the fitted concentration of half-maximal effect; nearly all actives have a fitted effect of over 60% in size
Sequence of Flap endonuclease 1 (Homo sapiens) (P39748 whole entry, looked up): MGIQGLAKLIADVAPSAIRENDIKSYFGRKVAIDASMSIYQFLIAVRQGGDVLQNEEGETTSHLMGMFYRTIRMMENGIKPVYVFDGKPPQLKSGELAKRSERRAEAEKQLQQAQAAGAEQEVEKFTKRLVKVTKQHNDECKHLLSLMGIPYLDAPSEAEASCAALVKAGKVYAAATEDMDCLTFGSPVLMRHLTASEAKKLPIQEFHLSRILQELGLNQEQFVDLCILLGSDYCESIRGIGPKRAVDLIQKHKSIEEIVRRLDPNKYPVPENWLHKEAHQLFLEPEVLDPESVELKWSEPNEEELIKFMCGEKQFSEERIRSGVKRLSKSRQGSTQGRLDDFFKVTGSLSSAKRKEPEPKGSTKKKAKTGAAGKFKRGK
In short: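 FEN1 at 10 nM was preincubated with compound for 15 min at room temperature, then 50 nM (final) double-flap DNA substrate was added. TAMRA fluorescence released from the BHQ-2-quenched flap was read at 0 and 15 min (ex 525/em 598 nm).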

[13] = biological target: Rap guanine nucleotide exchange factor 4 (Homo sapiens) (UniProt Q8WZA2); assay: Confirmatory qHTS for antagonist of cAMP-regulated guanine nucleotide exchange factor 4 (EPAC2) (AID 1645885); note: nearly all actives have a fitted effect of over 25% in size; note: potency is the fitted concentration of half-maximal effect

In the case of `CCCOP(=O)(OCCC)C(Nc1cccc(C(F)(F)F)c1)c1ccc(C)cc1` (stereo not given), the Potency [1] is reported as “inactive”, the Potency [2] is reported as “inactive” and the Potency [3] is reported as “inactive”.

With `O=C(Nc1ncccc1O)c1c(O)c2ccccc2[nH]c1=O` the Potency [1] was “inactive”, the Potency [2] was 100 µM (active) and the Potency [3] was “inactive”.

With `COc1ccc(CCC(=O)N(C)CC(=O)Nc2ccc(Cl)c(C(F)(F)F)c2)cc1` the Potency [1] was “inactive”, the Potency [2] was “inactive” and the Potency [3] was “inactive”.

With `O=C(NC1(O)C(=O)c2ccccc2C1=O)c1ccccc1` the Potency [4] was 6.31 µM (active), the Potency [1] was “inactive” and the Potency [2] was “inactive”. The Potency [5] was “inactive”.

With `CCOC(=O)c1c(NC(=O)C2C3C=CC(C3)C2C(=O)O)sc2c1CCC(CC)C2` (stereo not given) the Potency [1] was “inactive”, the Potency [2] was “inactive” and the Potency [3] was “inactive”.

For `CCN1CCN(S(=O)(=O)c2ccc(Cl)c(C(=O)N(C)Cc3cccc(Cl)c3Cl)c2)CC1`, the Potency [1] was “inactive”, the Potency [2] was “inactive” and the Potency [3] was “inactive”.

With `COc1ccc(CN(C)C(=O)c2ccc(OCC(=O)Nc3cccc(C(F)(F)F)c3)c(OC)c2)c(OC)c1` the Potency [1] was “inactive”, the Potency [2] was “inactive” and the Potency [3] was “inactive”.

In the case of `CC(NC(=O)COC(=O)C1CCN(c2ccc(C(F)(F)F)cn2)CC1)c1ccc(Br)cc1` (stereo not given), the Potency [1] is reported as “inactive”, the Potency [2] is reported as “inactive” and the Potency [3] is reported as “inactive”.

For `COc1ccc2c(c1)OCC(Cc1ccc(OC)c(OC)c1)C2=O` (stereo not given), the Potency [6] was 15.8 µM (active), the outcome [7] was “inactive” and the Potency [8] was “inactive”. The Potency [9] was “inactive”.

For `COC1/C=C/OC2(C)Oc3c(C)c(O)c4c(O)c(c(/C=N/N5CCN(C)CC5)c(O)c4c3C2=O)NC(=O)/C(C)=C/C=C/C(C)C(O)C(C)C(O)C(C)C(OC(C)=O)C1C` (stereo not given), the outcome [10] was “inactive”.

With `Cc1nn(C)cc1N1C(=O)c2cccc3c(N)ccc(c23)C1=O` the Potency [11] was 6.51 µM (active).

For `CCN1/C(=C\c2ccc3ccccc3[n+]2CC)Sc2cc(C)ccc21`, the Potency [12] was 21.3 µM (active).

For `COc1ccc(Cl)cc1NC(=O)COC(=O)c1cc(NS(=O)(=O)c2cccs2)ccc1O`, the Potency [1] was “inactive”, the Potency [13] was “inactive” and the Potency [5] was “inactive”.

In the case of `Cc1ccc(-c2nc3ccc(C)cn3c2Cc2cccc(F)c2)cc1`, the Potency [1] is reported as “inactive”, the Potency [13] is reported as “inactive” and the Potency [5] is reported as “inactive”.

With `Cc1cccc(C)c1Nc1c(-c2ccc(Cl)s2)nc2ncccn12` the Potency [1] was “inactive”, the Potency [13] was “inactive” and the Potency [5] was “inactive”.

In the case of `COc1ccc(NC(=O)COC(=O)CCCOc2ccc(Cl)cc2Cl)cc1Cl`, the Potency [1] is reported as “inactive”, the Potency [13] is reported as 6.01 µM (active) and the Potency [5] is reported as “inactive”. The Potency [3] was “inactive”.

With `COC(=O)c1ccc(OCC2c3cc(OC)c(OC)cc3CCN2C(=O)c2ccc(OC)cc2)cc1` (stereo not given) the Potency [1] was “inactive”, the Potency [13] was “inactive” and the Potency [5] was “inactive”.

With `CN(CC(=O)Nc1ccc(Cl)c(C(F)(F)F)c1)C(=O)c1ccc2c(c1)OCCO2` the Potency [1] was “inactive”, the Potency [13] was “inactive” and the Potency [5] was “inactive”. The Potency [3] was “inactive”.

In the case of `Cc1cccc(Cn2nnc3c(=O)[nH]c(C4CCCN(C(=O)c5ccc(C(C)(C)C)cc5)C4)nc32)c1` (stereo not given), the Potency [1] is reported as “inactive”, the outcome [13] is reported as “inactive [at 12.7 µM]” and the Potency [3] is reported as “inactive”.

In the case of `CCOc1cc2c(cc1/C=C/c1noc(C)c1[N+](=O)[O-])OC(C)C2` (stereo not given), the Potency [1] is reported as “inactive”, the Potency [13] is reported as “inactive” and the activity change, negative = inhibition [5] is reported as -13.8% [at 30.8 µM].

With `CC(C)C(NC(=O)C1CC(=O)N(Cc2ccccc2)C1)c1nc2ccccc2[nH]1` (stereo not given) the Potency [1] was “inactive”, the Potency [13] was “inactive” and the Potency [5] was “inactive”. The Potency [3] was “inactive”.

In the case of `COc1ccc(OC)c(NC(=O)CSc2nccn2-c2cc(C)cc(C)c2)c1`, the Potency [1] is reported as “inactive”, the Potency [13] is reported as “inactive” and the Potency [5] is reported as “inactive”. The Potency [3] was “inactive”.

For `O=S(=O)(c1cccc2ccccc12)N1CCCCC1`, the Potency [1] was “inactive”, the Potency [13] was 21.3 µM (active) and the Potency [5] was “inactive”. The Potency [3] was “inactive”.

With `COc1ccccc1/C=C(/C(=O)OCC(=O)Nc1ccc(N(C)C)cc1)c1ccccc1` the Potency [1] was “inactive”, the Potency [13] was 5.36 µM (active) and the Potency [5] was “inactive”. The Potency [3] was “inactive”.

For `Cn1cc(/C=C/c2cc[n+](C)cc2)c2cc(F)ccc21`, the Potency [1] was “inactive”, the Potency [13] was “inactive” and the Potency [5] was “inactive”. For the same compound, the Potency [3] was “inactive”.

For `Cn1cccc1/C=C1\SC(=S)N(NC(=O)c2cccc(Cl)c2)C1=O`, the Potency [1] was “inactive”, the Potency [13] was “inactive” and the Potency [5] was “inactive”. For the same compound, the Potency [3] was “inactive”.

In the case of `CN(C)c1ccc(/C=C2\C(=N)N3N=C(CC(=O)N4CCCCC4)SC3=NC2=O)cc1`, the Potency [1] is reported as “inactive”, the Potency [13] is reported as “inactive” and the Potency [5] is reported as “inactive”. For the same compound, the Potency [3] was “inactive”.

In the case of `Cc1nc(NC(=O)c2c(-c3ccccc3)c(-c3ccccc3)nn(C)c2=O)sc1C`, the Potency [1] is reported as “inactive”, the Potency [13] is reported as “inactive” and the Potency [5] is reported as “inactive”. The Potency [3] was “inactive”.
